# Laboratory results from PubChem BioAssay.
# Active and inactive are the calls of the source.
# Key:
# [1] = optical density shifts of acrAB sulA E. coli – strain DRC41, OD650, 48 h, E. coli filamentation inducer project, primary screen (AID 1152); conditions: higher = more signal, called active from +8 up or from −8 down;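 further: E. coli MC1000 strain DRC41 lacking acrAB efflux pump and sulA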
# [2] = probe aLefty1 binding on compound microarray – biochemical, small-molecule microarray, 635/667 nm fluorescence, primary screen (AID 1153); conditions: higher = more signal;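 further: score merges spot fluorescence with signal-to-noise ratio from the scanned slide images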
# [3] = plasmodial surface anion channel blockers, osmotic lysis – cell-based, P. falciparum Indochina, OD700, 1 h, primary screen (AID 1154); conditions: P. falciparum Indochina infected RBC osmotic lysis, higher = more signal, called active from +8 up or from −8 down
# [4] = plasmodial surface anion channel blockers, osmotic lysis – cell-based, P. falciparum Indochina, OD700, 2 h, primary screen (AID 1155);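 further: lysis reports solute entry through the parasite surface anion channel PSAC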; conditions: P. falciparum Indochina infected erythrocytes, higher = more signal, called active from +8 up or from −8 down
# [5] = changes in parasitized red cell lysis, either direction – P. falciparum Indochina, OD700, 3 h, PSAC antagonist project, primary screen (AID 1156); conditions: P. falciparum-infected erythrocytes, osmotic lysis, higher = more signal, called active from +8 up or from −8 down
# [6] = plasmodial surface anion channel blockers, osmotic lysis – cell-based, P. falciparum Indochina, OD700, 18 h, primary screen (AID 1157); conditions: P. falciparum Indochina infected erythrocytes, osmotic lysis OD700, 18 h; higher = more signal, called active from +8 up or from −8 down
# [7] = S6 kinase pathway phospho-S6 level changes – cell-based, A549, cytoblot, luminescence, serum-stimulated, primary screen (AID 1158); conditions: 5 h, higher = more signal;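 further: serum-stimulated A549 lung adenocarcinoma cells; signal is phosphorylated S6 detected by cytoblot immunostaining with HRP secondary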
# [8] = target: NADPH oxidase 2 (Homo sapiens) (UniProt P04839); assay: compounds shifting NOX2 Amplex Red fluorescence – cell-based, HEK293-NOX2, PMA-stimulated, NOX inhibitor project, primary screen (AID 1159); conditions: 45 min, higher = more signal, called active from +8 up or from −8 down; further: test concentration not given here
# [9] = target: NADPH oxidase 4 (Homo sapiens) (UniProt Q9NPH5); assay: compounds shifting NOX4 Amplex Red fluorescence – cell-based, HEK293-NOX4, tetracycline-induced, NOX inhibitor project, primary screen (AID 1160); conditions: HEK293-NOX4, Amplex Red H2O2 fluorescence, 45 min; higher = more signal, called active from +8 up or from −8 down
# [10] = target: NADPH oxidase 5 (Homo sapiens) (UniProt Q96PH1); assay: compounds shifting NOX5 Amplex Red fluorescence – cell-based, HEK293-NOX5, NOX inhibitor project, primary screen (AID 1161); conditions: HEK293-NOX5, ionomycin, 45 min, higher = more signal
# [11] = compound effects on lung adenocarcinoma cell viability – A549, calcein-AM fluorescence, 48 h, basal, profiling panel (AID 1162); conditions: higher = more signal; further: test concentration not given here
# [12] = compound effects on differentiated 3T3-L1 adipocyte viability – cell-based, 3T3-L1 adipocytes, calcein-AM fluorescence, 48 h, basal, profiling panel (AID 1163); conditions: 3T3-L1 adipocytes viability, higher = more signal; further: test concentration not given here
# [13] = compound effects on hepatocellular carcinoma cell viability – HepG2, calcein-AM fluorescence, 48 h, basal, profiling panel (AID 1164); conditions: higher = more signal; further: test concentration not given here
# [14] = compound effects on multiple myeloma cell viability – MM1S, calcein-AM fluorescence, 48 h, basal, profiling panel (AID 1165); conditions: higher = more signal; further: test concentration not given here
# [15] = calcein-AM signal in unstimulated myeloma cells – cell-based, calcein-AM fluorescence, 48 h, PK04 Diversity Set, profiling panel (AID 1166); conditions: RPMI8226 myeloma viability, higher = more signal;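 further: cells grown under basal conditions without added stimulus; test concentration not given here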
# [16] = JC-1 mitochondrial signal, unstimulated HepG2 cells – cell-based, JC-1 fluorescence, 24 h, 100 nL compound, profiling panel (AID 1167); conditions: HepG2 mitochondrial potential, higher = more signal; further: test concentration not given here
# [17] = JC-1 mitochondrial signal, unstimulated adipocytes – cell-based, JC-1 fluorescence, 3T3-L1 adipocytes, 24 h, 100 nL compound, profiling panel (AID 1168); conditions: JC-1 mitochondrial fluorescence, higher = more signal, called active from +8 up or from −8 down; further: test concentration not given here
# [18] = JC-1 mitochondrial signal, unstimulated myeloma cells – cell-based, JC-1 fluorescence, RPMI8226, 24 h, 100 nL compound, profiling panel (AID 1169); conditions: JC-1 mitochondrial potential fluorescence, higher = more signal; further: test concentration not given here
# [19] = JC-1 mitochondrial signal, unstimulated MM1S myeloma – cell-based, JC-1 fluorescence, 24 h, 100 nL compound, profiling panel (AID 1170); conditions: MM1S mitochondrial potential, higher = more signal; further: test concentration not given here
# [20] = resazurin metabolic signal in A549 cells – cell-based, resazurin fluorescence, 24 h, PK04 Diversity Set, profiling panel (AID 1171); conditions: A549 viability, higher = more signal, called active from +8 up or from −8 down; further: test concentration not given here
# NADPH oxidase 4 (Homo sapiens), sequence (Q9NPH5 whole entry, looked up): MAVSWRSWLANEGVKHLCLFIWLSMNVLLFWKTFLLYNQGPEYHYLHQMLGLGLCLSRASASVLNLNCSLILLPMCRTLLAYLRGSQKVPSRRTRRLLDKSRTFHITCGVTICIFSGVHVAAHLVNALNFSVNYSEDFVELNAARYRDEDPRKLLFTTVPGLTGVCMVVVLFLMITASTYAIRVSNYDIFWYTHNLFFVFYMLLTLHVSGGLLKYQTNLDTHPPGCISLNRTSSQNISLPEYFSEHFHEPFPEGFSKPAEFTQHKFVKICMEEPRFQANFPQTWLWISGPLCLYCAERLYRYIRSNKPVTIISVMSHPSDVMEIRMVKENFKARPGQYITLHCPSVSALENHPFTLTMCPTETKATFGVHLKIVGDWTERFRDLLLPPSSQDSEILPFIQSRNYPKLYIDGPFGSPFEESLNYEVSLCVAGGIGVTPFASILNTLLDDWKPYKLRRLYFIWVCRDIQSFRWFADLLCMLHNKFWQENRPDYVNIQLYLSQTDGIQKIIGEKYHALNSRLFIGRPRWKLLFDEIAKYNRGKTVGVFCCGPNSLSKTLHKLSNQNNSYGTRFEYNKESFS
# NADPH oxidase 5 (Homo sapiens), sequence (Q96PH1 whole entry, looked up): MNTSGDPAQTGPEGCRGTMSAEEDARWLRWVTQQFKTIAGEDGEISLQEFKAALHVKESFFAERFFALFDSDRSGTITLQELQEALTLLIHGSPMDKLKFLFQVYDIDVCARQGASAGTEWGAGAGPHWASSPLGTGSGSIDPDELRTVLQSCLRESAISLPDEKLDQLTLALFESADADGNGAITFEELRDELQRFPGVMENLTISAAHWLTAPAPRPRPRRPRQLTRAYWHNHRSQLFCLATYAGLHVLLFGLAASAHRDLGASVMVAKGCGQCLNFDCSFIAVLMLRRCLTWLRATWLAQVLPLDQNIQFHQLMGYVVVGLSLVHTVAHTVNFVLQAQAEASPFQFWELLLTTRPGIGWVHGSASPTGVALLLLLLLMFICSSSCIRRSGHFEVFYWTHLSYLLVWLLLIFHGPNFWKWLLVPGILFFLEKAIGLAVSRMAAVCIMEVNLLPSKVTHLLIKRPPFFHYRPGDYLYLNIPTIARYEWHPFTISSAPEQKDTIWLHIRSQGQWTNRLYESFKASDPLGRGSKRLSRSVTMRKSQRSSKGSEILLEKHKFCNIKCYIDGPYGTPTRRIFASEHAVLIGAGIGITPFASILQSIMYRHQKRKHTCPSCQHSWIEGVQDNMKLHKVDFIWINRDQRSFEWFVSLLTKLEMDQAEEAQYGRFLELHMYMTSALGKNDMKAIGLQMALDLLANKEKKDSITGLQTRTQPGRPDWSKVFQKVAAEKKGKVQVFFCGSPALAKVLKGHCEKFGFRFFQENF
# NADPH oxidase 2 (Homo sapiens), sequence (P04839 whole entry, looked up): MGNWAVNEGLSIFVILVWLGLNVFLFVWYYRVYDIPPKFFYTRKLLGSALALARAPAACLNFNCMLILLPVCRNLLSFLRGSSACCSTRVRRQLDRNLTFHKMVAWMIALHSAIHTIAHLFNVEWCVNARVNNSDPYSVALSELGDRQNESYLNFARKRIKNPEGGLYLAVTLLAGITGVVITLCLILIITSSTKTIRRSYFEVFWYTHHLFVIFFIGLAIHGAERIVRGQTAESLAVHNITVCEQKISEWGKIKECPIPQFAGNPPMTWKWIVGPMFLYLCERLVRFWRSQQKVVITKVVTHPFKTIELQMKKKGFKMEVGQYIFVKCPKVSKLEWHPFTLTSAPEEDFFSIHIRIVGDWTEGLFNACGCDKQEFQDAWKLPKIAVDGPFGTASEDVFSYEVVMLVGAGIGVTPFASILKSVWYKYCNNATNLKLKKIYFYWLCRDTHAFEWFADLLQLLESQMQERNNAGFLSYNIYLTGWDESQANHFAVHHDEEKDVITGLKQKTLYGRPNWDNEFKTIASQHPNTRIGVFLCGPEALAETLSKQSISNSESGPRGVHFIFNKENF
Structure (SMILES),z-score [1],composite z-score [2],z-score [3],z-score [4],z-score [5],z-score [6],z-score [7],z-score [8],z-score [9],z-score [10],z-score [11],z-score [12],z-score [13],z-score [14],z-score [15],z-score [16],z-score [17],z-score [18],z-score [19],z-score [20]
CC(C)[Si](C#CCCCC#N)(Oc1ccccc1Br)C(C)C,-0.4 (inactive),-0.104,0.614 (inactive),1.01 (inactive),-0.494 (inactive),0.823 (inactive),-0.49,-0.273 (inactive),-0.161 (inactive),-0.18,0.551,-0.924,0.235,-0.887,-0.181,-0.247,-0.183 (inactive),-0.756,0.2,-0.0106 (inactive)
COC(=O)[C@@]1(Cc2ccc(F)cc2)[C@H]2c3cc(C(=O)N(C)C)n(Cc4ccc(C)o4)c3C[C@H]2CN1C(=O)c1ccccc1,-0.92 (inactive),2.34,5.03 (inactive),1.73 (inactive),0.951 (inactive),1.3 (inactive),-0.239,0.455 (inactive),0.056 (inactive),0.604,0.0895,-0.333,0.625,-1.58,-2.03,0.0211,-1.72 (inactive),-0.847,-0.209,0.501 (inactive)
C#CCOc1ccc(C[C@@H](C(=O)OC)N(CC#C)[C@@H](/C=C/C2CC2)[C@H](O)Cc2ccccc2)cc1,-1.04 (inactive),-0.101,1.7 (inactive),0.135 (inactive),-0.173 (inactive),-0.111 (inactive),-0.138,-0.0591 (inactive),0.763 (inactive),-0.732,-1.05,-0.303,-2.42,-2.3,-2.19,-1.15,-0.00867 (inactive),-0.79,-0.524,0.313 (inactive)
CC(C)OC(=O)C=C1C[C@@H](c2cccc(Cl)c2)O[C@@H](c2cccc(Cl)c2)O1,-0.411 (inactive),0.165,0.915 (inactive),0.584 (inactive),-0.159 (inactive),0.61 (inactive),-0.0581,0.215 (inactive),-0.914 (inactive),-0.0406,-1.2,-0.0201,-0.822,-1.97,-0.66,-0.46,0.843 (inactive),0.0432,-1.51,0.146 (inactive)
C=CCC(OC(C)=O)[C@@H]1[C@@H](N(Cc2ccc(-c3ccccc3)cc2)C(=O)Cc2ccc(F)cc2)c2cc(OCCCO)ccc2N1C(=O)c1ccc2ccccc2c1 (stereo not given in full),0.185 (inactive),0.193,-0.0408 (inactive),0.345 (inactive),-0.348 (inactive),0.703 (inactive),-0.0772,0.719 (inactive),0.587 (inactive),1.82,0.444,0.0021,0.278,-0.895,-0.344,1.61,-0.413 (inactive),-0.192,0.769,0.799 (inactive)
O=C1C2C=CC(C(O)C=Cc3ccc([N+](=O)[O-])cc3)N(n3cnnc3)C2C(=O)N1Cc1ccccc1 (stereo not given),-0.892 (inactive),0.406,4.59 (inactive),1.03 (inactive),0.956 (inactive),0.83 (inactive),-0.584,-0.526 (inactive),-0.711 (inactive),-0.3,-0.915,0.0646,-0.129,-0.232,-1.03,-1.07,-0.566 (inactive),0.646,-0.178,0.367 (inactive)
CO[C@H]1O[C@H](CO)[C@@H](OC(=O)Nc2ccccc2-c2ccccc2)[C@H](OC(=O)Nc2ccccc2-c2ccccc2)[C@@H]1OC(=O)Nc1ccccc1-c1ccccc1,1.23 (inactive),0.407,1.79 (inactive),1.44 (inactive),0.552 (inactive),0.938 (inactive),-0.296,2.02 (inactive),0.114 (inactive),-0.114,-0.378,0.159,-0.0639,-0.857,-1.24,0.0618,1.6 (inactive),-0.194,1.33,-0.387 (inactive)
COc1cc2c(cc1OC)CN(C(=O)[C@H]1[C@@H]3C(=O)O[C@@H](c4ccccc4)[C@@H](c4ccccc4)N3[C@@H](c3ccccc3OCCO)[C@]13C(=O)Nc1ccc(C#CCCO)cc13)CC2,-0.667 (inactive),0.112,3.11 (inactive),1.89 (inactive),1.89 (inactive),0.835 (inactive),-0.482,1.44 (inactive),1.26 (inactive),0.819,0.228,-0.538,-0.368,-0.217,-0.33,-0.641,0.451 (inactive),-0.377,-0.96,0.426 (inactive)
[N-]=[N+]=NCc1ccccc1[C@@H]1OC(c2ccc(OCCCO)cc2)=N[C@]1(CCS(=O)(=O)c1ccccc1)C(N)=O,1.06 (inactive),0.428,26.4 (active),14.7 (active),0.618 (inactive),1.75 (inactive),-0.353,-0.282 (inactive),1.13 (inactive),2.23,0.338,-0.676,0.834,0.369,0.102,-1.67,-0.0551 (inactive),-0.875,-1.16,-0.174 (inactive)
CCCCN1CC=CC23O[C@@H]4/C=C\CCCOC(=O)C4[C@H]2C(=O)N(CCCCCO)[C@@H]3C1=O (stereo not given in full),-0.852 (inactive),-0.328,0.896 (inactive),0.481 (inactive),-0.765 (inactive),0.0625 (inactive),-0.782,1.07 (inactive),-0.18 (inactive),1.74,-0.234,1.14,-0.195,1.46,0.0001,-0.327,0.783 (inactive),0.163,-0.0801,0.356 (inactive)
COC(=O)[C@@]1(Cc2ccccc2)[C@H]2c3cc(C(=O)N(C)C)n(CCc4c[nH]c5ccc(O)cc45)c3C[C@H]2CN1C(=O)c1ccccc1,0.263 (inactive),-0.0831,7.05 (inactive),-0.38 (inactive),0.102 (inactive),-1.32 (inactive),1.82,-2.52 (inactive),-7 (inactive),-2.41,-0.206,0.389,1.22,-0.988,-0.235,-1.3,-0.215 (inactive),-0.532,-1.57,0.349 (inactive)
COc1ccc([Si](C)(C)[C@@H]2[C@@H](CCn3cc(CCO)nn3)O[C@]3(C(=O)N(Cc4cccc(N5C(=O)c6cccc7cccc5c67)c4)c4ccccc43)[C@H]2C)cc1,0.259 (inactive),-0.0011,4.42 (inactive),1.6 (inactive),1.22 (inactive),-0.682 (inactive),1.16,1.58 (inactive),1.76 (inactive),1.3,-2.01,1.32,-4.46,-2.86,-4.41,-0.414,1.02 (inactive),-0.931,-2.16,-3.53 (inactive)
C=CCN(Cc1ccccc1)C(=O)C(c1cccs1)N(C(=O)/C=C\C(=O)O)c1ccc(CCOCCO)cc1 (stereo not given),1.61 (inactive),-0.0538,1.51 (inactive),-0.707 (inactive),0.189 (inactive),-1.04 (inactive),1.77,-0.108 (inactive),-0.821 (inactive),-0.58,0.631,0.007,0.97,1.82,0.526,0.427,0.319 (inactive),0.697,-1.06,-0.52 (inactive)
NC(=O)N1C(=O)C2C(C1=O)C1C=C(CCCO)C2C(C2CC2)N1Cc1cc2c(cc1Br)OCO2 (stereo not given),-0.766 (inactive),0.19,4.92 (inactive),0.494 (inactive),-0.23 (inactive),0.357 (inactive),0.415,0.334 (inactive),-0.381 (inactive),-0.344,-0.318,0.505,-0.0479,-2.42,-0.885,-0.258,-0.274 (inactive),0.21,-0.237,-0.604 (inactive)
CS(=O)(=O)CCOC(=O)C1=CC(CCCO)=CC(C2CC2)N(Cc2cc3c(cc2Br)OCO3)C=C1C(=O)OCCS(C)(=O)=O (stereo not given),0.307 (inactive),0.131,3.83 (inactive),1.02 (inactive),0.106 (inactive),0.504 (inactive),0.404,-1.56 (inactive),-0.0814 (inactive),-1.11,1.25,0.385,0.862,-0.538,-0.246,3.31,0.262 (inactive),-0.41,-1.37,0.796 (inactive)
O=C1OCCC=C[C@H]2OC34C=CCN(Cn5nnc6ccccc65)C(=O)[C@H]3N(CCO)C(=O)[C@@H]4C12 (stereo not given in full),1.41 (inactive),-0.147,1.03 (inactive),0.793 (inactive),1.08 (inactive),0.601 (inactive),-0.18,1.55 (inactive),1.22 (inactive),1.73,-0.679,0.432,-0.556,0.897,-1.08,-0.298,0.756 (inactive),0.42,-0.0431,0.293 (inactive)
CN1C(=O)C2C=CC(C(O)c3ccccc3)N(N3CCCCC3)C2C1=O (stereo not given),-2 (inactive),0.0971,0.15 (inactive),0.913 (inactive),0.302 (inactive),0.827 (inactive),-0.965,-0.121 (inactive),-1.01 (inactive),-1.08,-1.15,-0.898,-0.0624,-0.4,0.539,-0.699,0.651 (inactive),0.0583,0.581,-0.789 (inactive)
COC(=O)[C@@]1(Cc2ccccc2)[C@H]2c3cc(C(=O)N(C)C)n(Cc4ccc(OC)c(OC)c4)c3C[C@H]2CN1C(=O)c1ccccc1,-1.95 (inactive),0.211,3.81 (inactive),1.2 (inactive),0.688 (inactive),1.11 (inactive),-0.399,-0.415 (inactive),-0.865 (inactive),-0.0397,-1.29,-0.24,0.148,-1.42,-2.64,0.811,-1.12 (inactive),-0.706,-1.14,-1.2 (inactive)
